Growth data for 40 compounds are collected here from PubChem BioAssay (NCI).

The panel holds about 83,000 compounds, 20% with a hit somewhere; the sample as a whole holds those more often.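 Results are percent growth after 48 hours of single-concentration exposure. 100 means growth as in untreated cells, lower positive values show inhibition; negative values down to -100 show cell death.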 Calls of active or inactive are those of the source. How the source made its calls: active means growth percent below 10; inactive means the rest.

The assay relates to MDA-MB-468 breast. The assay can be described thus: NCI-60 one-dose screen, 48 h (100 = growth as untreated, 0 = no growth, -100 = all killed). Conditions: 10 µM unless noted.
`O=C1NC(=O)C(CSc2ccccc2)(c2ccccc2)N1` (stereo not given): the growth is 105% (inactive).
For `O=C(Nc1ccc(Cl)cc1)N1CCN(c2ccc3nncn3n2)CC1`, the growth is -78.2% (active).
For the compound `COc1cc(CCCO)c(OC)c(OC)c1OC`, the growth was 104% (inactive).
With `O=C(/C=C\c1cccc([N+](=O)[O-])c1)/C=C/c1cccc([N+](=O)[O-])c1`, the growth is 91.4% (inactive).
On to `CN(Cc1ccccc1)c1nc(Cl)c(C2CC(c3ccc4c(c3)OCO4)=NN2c2cc(Cl)cc(Cl)c2)s1` (stereo not given), for which the growth was 103% (inactive).
Turning to `COc1ccc(/C=C\c2cc(OC)c(OC)c(OC)c2)cc1OC(=O)c1cccc(Cn2cc(CCOC(=O)[C@H](N)Cc3cn(C)c4ccccc34)nn2)c1`, the growth is 13.9% (inactive).
For the compound `N#Cc1c(N)n2c(nc1=Nc1ccc(Cl)cc1)sc1cc(Cl)ccc12`, the growth is 22.5% (inactive).
With `O=C(O)c1ccc(-n2cc(/C=N/Nc3ccc(Cl)cc3)c(-c3ccc(F)c(F)c3)n2)cc1`, the growth is 83.2% (inactive).
As to `Cc1nc2sc(C(=O)Nc3ccc(Cl)cc3)c(N)c2cc1C(O)c1ccccc1` (stereo not given), the growth was -0.107% (active).
`COc1cc2c(cc1O)[C@@]1(C)[C@H](c3ccccc3Br)OC(=O)N1CC2`: the growth was 61.1% (inactive).
As for `Oc1ccc(Cn2cc3c(c2-c2ccccc2)CCc2cnoc2-3)cc1`, the growth was 89.2% (inactive).
In the case of `COc1cccc(-c2nn(-c3ccccc3)cc2-c2ccnc(-c3cccnc3)c2)c1`, the growth was 80.4% (inactive).
Take `C#CCCCCCCC[C@@H]1OC(=O)[C@H]([C@@H](C)CC)NC(=O)[C@@H]([C@@H](C)CC)NC(=O)CC(=O)[C@@H]1C`: the growth was 101% (inactive).
The figure for `NNCCc1ccc(NC(=O)CCCc2ccc(/C=C/C(=O)NO)cc2)cc1` is 18% (inactive); for `O=C(Nc1ccncc1)C(=O)c1cn(S(=O)(=O)c2cccc(Cl)c2F)c2ccccc12` it is 33% (inactive).
For `C=C1C(=O)O[C@H]2[C@H]1CC/C(COC(=O)/C=C\C(=O)NCc1ccc(Cn3c(=O)sn(CCCC)c3=O)cc1)=C\CC[C@@]1(C)O[C@@H]21`, the growth is -70.9% (active).
The figure for `O=C(N=Nc1c(O)[nH]c2ccccc12)Nc1ccc(F)cc1` is 103% (inactive).
As to `CCCCCCCCCCCCNC(=O)[C@H]1CSC(c2cc3ccccc3s2)N1` (stereo not given in full), the growth was -57.9% (active).
The value for `CN1CCN(c2ccc3nc(-c4cc(C(C)(C)C)c(O)c(C(C)(C)C)c4)[nH]c3c2)CC1` was 65.4% (inactive); that for `COc1cccc2c1C(=O)c1c(O)c3c(c(O)c1C2=O)C[C@@](O)(C(=O)CO)C[C@@H]3O[C@H]1C[C@H](N)[C@@H](O)[C@H](C)O1` was -57% (active).
In the case of `CCNc1ccc(-c2nc3ccccc3n3cccc23)cc1`, the growth is 2.19% (active).
The figure for `O=C(c1cccc(Br)c1)N1CCN(c2ccnc3cc(Cl)ccc23)CC1` is 66% (inactive).
On to `NCCn1cc(-c2nc(-c3c[nH]c4ncccc34)cs2)c2ccccc21`, for which the growth is 40.5% (inactive).
Take `O=C(CNC(=O)c1cccc2ccccc12)Nc1ccccc1Oc1ccc(O)cc1`: the growth was 27.5% [5 µM] (inactive).
The figure for `CC(C)CC(=O)C(CCc1ccccn1)C(C)C` (stereo not given) is 109% (inactive); for `CC(=O)N1N=C(c2ccc(C)cc2)CC1c1ccc(Oc2ccc(Br)cc2)cc1` (stereo not given) it is 75% (inactive).
For `O=C(CSc1nc2ccccc2[nH]1)Nc1cccc(Cl)c1`, the growth is 113% (inactive).
As to `CN1C(=O)C(=Cc2cn(Cc3ccccc3)c3ccc(Br)cc23)C(=O)N(C)C1=O`, the growth was -49.4% (active).
Regarding `CCOC(=O)C1=C(C)N=C2Sc3cccc(OC)c3N2[C@H]1c1ccccn1`, the growth is 108% (inactive).
For `NCCSC(c1ccccc1)(c1ccccc1)c1ccccc1`, the growth was 8.69% (active).
In the case of `COc1ccc(/C=c2\sc3n(c2=O)C(c2cc(OC)c(OC)c(OC)c2)C=C(c2ccc(OC)c(OC)c2)N=3)cc1OC` (stereo not given), the growth is 105% (inactive).
For `Cc1cc(SC#N)cc(C(C)(C)C)c1O`, the growth was 105% (inactive).
The figure for `CCCCN(CC)CC(CC)Nc1cc(OC)cc2cccnc12` (stereo not given) is 119% (inactive); for `Br/C(=N\Nc1nn[nH]n1)c1ccccc1` it is 104% (inactive).
The value for `N=C1/C(=C2\NC3C=CC=CC3S2)C(c2ccc(Cl)cc2)C2C(=O)N(c3ccccc3)C(=S)N12` (stereo not given) was 97.9% (inactive); that for `CC(C)(C)CC(C)(C)NCc1cc(C(C)(C)C)cc(CNC(C)(C)CC(C)(C)C)c1O` was 36.2% (inactive).
In the case of `O=C1c2ccccc2C(=O)c2c1oc1ccc3ccccc3c21`, the growth is -10.4% (active).
As to `O=C1N[C@H]2[C@H](CS[C@H]2CCCCC(=O)N(CCP(c2ccccc2)c2ccccc2)CCP(c2ccccc2)c2ccccc2)N1`, the growth is 33.8% (inactive).
As for `COc1cc2ncnc(Oc3ccc(NC(=O)Nc4ccc(CN5CCOCC5)c(C(F)(F)F)c4)c4ccccc34)c2cc1OC`, the growth is -12.3% (active).
As to `COCCOC(=O)NC(=O)Nc1ccc(/C(=N/O)c2ccc(Cl)cc2)cc1`, the growth is 19.8% (inactive).
